Mdm2-MdmX inh – inhibitors of human Mdm2-MdmX association, primary screen, cell-based, luminescence, split luciferase, SaOS-2, uHTS; hit rate 3% among 330,000; Protein Mdm4 (Homo sapiens) + E3 ubiquitin-protein ligase Mdm2 (Homo sapiens), …; inhibition, % at 8 µM; AID 485346, 2010; SaOS-2 split-luciferase Mdm2/MdmX complementation;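 active means inhibition of at least 50% at 8 µM in the primary screen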
Target sequence (O15151 whole entry, looked up): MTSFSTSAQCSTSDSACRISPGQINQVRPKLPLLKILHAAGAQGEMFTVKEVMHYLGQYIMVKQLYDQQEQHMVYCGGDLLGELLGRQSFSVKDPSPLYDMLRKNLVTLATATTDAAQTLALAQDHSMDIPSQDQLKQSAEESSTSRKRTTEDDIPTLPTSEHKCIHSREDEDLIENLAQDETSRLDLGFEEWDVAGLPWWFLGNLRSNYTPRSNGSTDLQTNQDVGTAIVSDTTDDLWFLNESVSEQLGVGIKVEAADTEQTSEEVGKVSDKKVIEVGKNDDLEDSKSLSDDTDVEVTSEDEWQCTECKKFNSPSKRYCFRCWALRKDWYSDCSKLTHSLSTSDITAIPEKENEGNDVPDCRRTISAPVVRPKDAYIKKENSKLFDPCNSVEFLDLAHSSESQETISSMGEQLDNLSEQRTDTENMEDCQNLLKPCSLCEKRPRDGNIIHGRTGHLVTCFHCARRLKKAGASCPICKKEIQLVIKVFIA
Target sequence (Q00987 whole entry, looked up): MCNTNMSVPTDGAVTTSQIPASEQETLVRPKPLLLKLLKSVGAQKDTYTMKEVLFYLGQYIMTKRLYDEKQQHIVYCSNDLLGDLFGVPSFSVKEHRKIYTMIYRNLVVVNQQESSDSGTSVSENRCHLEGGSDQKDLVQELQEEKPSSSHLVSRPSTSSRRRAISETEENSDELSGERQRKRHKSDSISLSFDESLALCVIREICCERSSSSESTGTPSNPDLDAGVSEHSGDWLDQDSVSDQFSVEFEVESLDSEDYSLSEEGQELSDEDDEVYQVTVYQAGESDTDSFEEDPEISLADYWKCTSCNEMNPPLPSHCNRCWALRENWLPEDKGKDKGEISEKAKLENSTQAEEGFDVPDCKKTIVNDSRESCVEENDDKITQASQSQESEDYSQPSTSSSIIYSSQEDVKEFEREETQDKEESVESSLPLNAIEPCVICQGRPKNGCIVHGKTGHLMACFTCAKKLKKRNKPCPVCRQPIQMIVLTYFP
Peg3 prom inh-1 – Peg3 promoter-driven luciferase inhibitors, primary screen, cell-based, HeLa, luciferase luminescence; HeLa PEG-Prom luciferase reporter, overnight; inhibition, % at 20 µM; hit rate 1.7% among 360,000;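 active means inhibition of at least 50% at 20 µM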
CF NFkB block – inhibitors of PAF-induced NF-kB signaling, primary screen, cell-based, GFP fluorescence, uHTS | KKLEB NF-kB-GFP reporter, GFP fluorescence overnight | inhibition, % at 5 µM | hit rate 0.86% among 360,000 | AID 588850, 2011;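 active means at least 50% inhibition at 5 µM, scaled per plate between neutral and stimulator controls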;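 further: PAF is a Pseudomonas aeruginosa culture filtrate used as stimulus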
KKLEB tox – cytotoxicity in KKLEB CF airway cells, primary screen, cytotoxicity control for CF NF-kB inhibitor project, cell-based, uHTS, fluorescence assay plates | KKLEB CF airway cells viability, ATPlite luminescence, overnight; active compounds read low; cells stimulated with P. aeruginosa culture filtrate | activity change (cytotoxicity), % at 5 µM | hit rate 0.36% among 360,000 | AID 602141, 2011;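 active means corrected activity change at or below -50% at 5 µM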
HSP90 inh – HSP90 inhibitors, primary screen, cell lysate, luminescence; hit rate 0.91% among 290,000; AID 1789, 2009; Heat shock protein HSP 90 (rabbit reticulocyte lysate; luciferase refolding); Rabbit reticulocyte lysate, luciferase refolding luminescence, 3 h; inhibition, % at 5.6 µM;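 active means inhibition above the screen-wide mean plus 3 SD, computed separately per campaign, cut at about 16% in these data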;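 further: inhibitors lower the luminescence because luciferase stays unfolded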
LGR2 inh – inhibitors of bursicon-induced LGR2 CRE-luciferase signal, primary screen, cell-based, HEK293, CRE-luciferase reporter, bursicon stimulation; bursicon-stimulated, 4 h; inhibition, % at 9.99 µM; AID 720647, 2013; hit rate 0.35% among 380,000;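 active means drop in luminescence signal, shown as inhibition above about 50% in the replicate tests, limit read from the data, passing the limit was not always enough; inconclusive means probably only some replicates passing the limit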;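 further: agonist challenge used bursicon conditioned medium at about half maximal strength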
Mdm2 MdmX conf – Mdm2-MdmX complex disruptors, retested hits, confirmation, luminescence, single concentration. shares compounds with Mdm2-MdmX inh. Mdm2-MdmX binding, luminescent assay. inhibition, % at 8 µM. hit rate 55% among 10,000
Full FLuc ctr – full-length luciferase signal inhibition, confirmation, counter-screen for Mdm2/MdmX interaction inhibitor project, cell-based, single concentration, SaOS-2; shares compounds with Mdm2-MdmX inh; SaOS-2 full-length luciferase counterscreen, luminescence; inhibition, % at 8 µM; hit rate 77% among 6,200; AID 504607, 2011;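 active means mean inhibition at 8 µM reaching about 37%, which flags the compound as non-specific, limit read from the data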;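 further: p53-null SaOS-2 cells with luciferase driven by a doxycycline-inducible promoter; compound on cells about two nights before reading with doxycycline added after day one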
Peg3 prom inh-2 – Peg3 promoter reporter inhibitors, retest, confirmation, cell-based, HeLa, luciferase reporter, single concentration. shares compounds with Peg3 prom inh-1. HeLa PEG-Prom luciferase reporter, luminescence, overnight. inhibition, % at 20 µM. hit rate 84% among 1,300;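 active means at 20 µM dose, 40% or more inhibition averaged across four replicates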
CF NFkB conf – inhibitors of PAF-induced NF-kB signaling, retest, confirmation, cell-based, GFP fluorescence, single concentration; shares compounds with CF NFkB block; KKLEB CF airway cells, overnight; inhibition, % at 5 µM; hit rate 64% among 1,300; AID 602472, 2012;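 further: stimulus PAF is a Pseudomonas aeruginosa filtrate and not platelet activating factor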
Of the large screens only hits and unclear results are named; the others gave an inactive call (follow-up assays come after a bar, where shown). Shown are actives, neighbours in structure and some others; about 3.6% of the full set was active somewhere. Unless noted, no stated cut-off is given here; in the data, active means inhibition above about 40%; inactive means the rest.

Cc1cc(N2CCOCC2)c2c(N)c(Br)cc(C)c2n1	Mdm2-MdmX inh 74, CF NFkB block 66 (no result: LGR2 inh) | Mdm2 MdmX conf 71 | Full FLuc ctr inactive | CF NFkB conf 97
Cc1nc([N+](=O)[O-])c(Br)n1CC(=O)c1ccc(Br)cc1	Mdm2-MdmX inh 63, CF NFkB block 53 (no result: LGR2 inh) | Mdm2 MdmX conf inactive | CF NFkB conf inactive
Cc1nc(Sc2nnnn2C)c2c3c(sc2n1)CCC3	Mdm2-MdmX inh 97, Peg3 prom inh-1 55, CF NFkB block 52 (no result: LGR2 inh) | Mdm2 MdmX conf 93 | Full FLuc ctr 63 | Peg3 prom inh-2 inactive | CF NFkB conf inactive
CCc1nc(Sc2nnnn2-c2ccccc2)c2c3c(sc2n1)CCCC3	Mdm2-MdmX inh 93, Peg3 prom inh-1 60, CF NFkB block 59, LGR2 inh 55 | Mdm2 MdmX conf 84 | Full FLuc ctr 52 | Peg3 prom inh-2 61 | CF NFkB conf inactive
CCOC(=O)c1c(NC(C)=O)sc2c(OC)cccc12	none (no result: LGR2 inh)
CCC(=O)c1ccc(O)c(CC=C(C)C)c1	Mdm2-MdmX inh 57, CF NFkB block 57 (no result: LGR2 inh) | Mdm2 MdmX conf 44 | Full FLuc ctr 42 | CF NFkB conf 64
CCN(CC)c1cc(C)c(C#N)c2nc3ccccc3n12	none (no result: LGR2 inh)
COc1cccc(-n2nc(C#N)c(Cl)cc2=O)c1	Mdm2-MdmX inh 100, Peg3 prom inh-1 108, CF NFkB block 106, LGR2 inh 103 | Mdm2 MdmX conf 100 | Full FLuc ctr 51 | CF NFkB conf inactive
O=C(/C=C/c1cccc([N+](=O)[O-])c1)n1cnc2ccccc21	Mdm2-MdmX inh 100, Peg3 prom inh-1 100, CF NFkB block 82 | Mdm2 MdmX conf 94 | Full FLuc ctr inactive | CF NFkB conf 67
COc1ccc(-c2csc(NC3OC(=O)c4c3ccc(OC)c4OC)n2)cc1OC (stereo unspecified)	Mdm2-MdmX inh 78, Peg3 prom inh-1 60, CF NFkB block 77 (no result: LGR2 inh) | Mdm2 MdmX conf 62 | Full FLuc ctr 70 | CF NFkB conf 87
O=C(CCl)N(Cc1cc(=O)[nH]c2ccccc12)c1ccccc1	Mdm2-MdmX inh 100, Peg3 prom inh-1 85, CF NFkB block 69 | Mdm2 MdmX conf 100 | Full FLuc ctr 53 | CF NFkB conf 74
CC(Oc1ccccc1)C(=O)NNC(=O)c1ccccn1 (stereo unspecified)	none (no result: LGR2 inh)
Cc1ccc(Sc2c(C=O)c3ccccc3n2C)cc1	Mdm2-MdmX inh 81, CF NFkB block 65 (no result: LGR2 inh) | Mdm2 MdmX conf 71 | Full FLuc ctr 53 | CF NFkB conf 93
O=C(Nc1ccc(CN2CCOCC2)cc1)c1ccc(-c2cccc(Cl)c2)o1	none (no result: LGR2 inh)
COCCNC(=O)C[C@@H]1C[C@H]2c3cc(NC(=O)CC4CC4)ccc3O[C@H]2[C@@H](CO)O1	none (no result: Mdm2-MdmX inh, Peg3 prom inh-1, CF NFkB block, KKLEB tox, HSP90 inh)
Cc1ccc(NC(=O)Nc2nnc(-c3ccncc3)s2)cc1C	Mdm2-MdmX inh 94, CF NFkB block 90, LGR2 inh inconclusive | Mdm2 MdmX conf 56 | Full FLuc ctr inactive | CF NFkB conf 77
Cn1nnnc1Sc1ncnc2scc(-c3ccc[nH]3)c12	Mdm2-MdmX inh 69, CF NFkB block 83 (no result: HSP90 inh) | Mdm2 MdmX conf 47 | Full FLuc ctr inactive | CF NFkB conf 64
COc1ccc(C(c2c(NC(=O)c3ccccc3)sc(C)c2C)N2CCN(CCO)CC2)cc1 (stereo unspecified)	none (no result: LGR2 inh)
Cc1ccc(-c2c(C#N)c(N)n3c(nc4ccccc43)c2C#N)cc1	Mdm2-MdmX inh 77, CF NFkB block 55 (no result: LGR2 inh) | Mdm2 MdmX conf 55 | Full FLuc ctr 58 | CF NFkB conf 50
C[C@H](CO)N1C[C@H](C)[C@H](CN(C)C(=O)Nc2ccc(C(F)(F)F)cc2)Oc2ccc(NC(=O)Nc3ccc(F)cc3)cc2CC1=O	none (no result: Mdm2-MdmX inh, Peg3 prom inh-1, CF NFkB block, KKLEB tox, HSP90 inh)
Cc1ccc(S(=O)(=O)Nc2cccc3ncccc23)s1	Mdm2-MdmX inh 101, Peg3 prom inh-1 103, CF NFkB block 83 (no result: LGR2 inh) | Mdm2 MdmX conf inactive | CF NFkB conf 109
Cc1ccc(O)c(Nc2ncnc3ccc([N+](=O)[O-])cc23)c1	none
O=C(NCC(F)(F)F)[C@@H]1[C@@H](CO)[C@@H]2Cn3c(cccc3=O)[C@H]1N2C(=O)C1CCC1	none (no result: Mdm2-MdmX inh, Peg3 prom inh-1, CF NFkB block, KKLEB tox, HSP90 inh)
C[C@H](CO)N1C[C@H](C)[C@@H](CN(C)S(=O)(=O)c2ccc(F)cc2)OCCCC[C@H](C)Oc2ccc(NS(=O)(=O)c3ccc(F)cc3)cc2C1=O	none (no result: Mdm2-MdmX inh, Peg3 prom inh-1, CF NFkB block, KKLEB tox, HSP90 inh)
CO[C@H]1CN(C)C(=O)c2ccc(NC(=O)C3CCCC3)cc2OC[C@H](C)N(CCC(F)(F)F)C[C@@H]1C	none (no result: Mdm2-MdmX inh, Peg3 prom inh-1, CF NFkB block, KKLEB tox, HSP90 inh)
O=C(CCCN1C(=O)/C(=C/c2cccs2)SC1=S)NNC(=O)c1ccccc1O	none
CC1CCC(C(C)C)C(OC(=O)COC(=O)c2cc(O)ccc2N)C1 (stereo unspecified)	none
Cc1ccc(C(=O)COc2cc(O)c3c(=O)cc(-c4ccccc4)oc3c2)cc1	Mdm2-MdmX inh 62, CF NFkB block 69 | Mdm2 MdmX conf inactive | CF NFkB conf 43
COc1ccc(Nc2nc(-c3ccccc3)nc3ccccc23)cc1S(=O)(=O)N1CCOCC1	Mdm2-MdmX inh 79, Peg3 prom inh-1 62, CF NFkB block 89 | Mdm2 MdmX conf 77 | Full FLuc ctr 63 | Peg3 prom inh-2 59 | CF NFkB conf 75
COc1ccc(C(CCNCc2ccccc2)c2ccc(F)cc2)cc1 (stereo unspecified)	none
C[C@H]1CN([C@@H](C)CO)C(=O)c2cccc(NC(=O)Nc3ccc(F)cc3)c2O[C@H]1CN(C)C	none (no result: Mdm2-MdmX inh, Peg3 prom inh-1, CF NFkB block, KKLEB tox, HSP90 inh)
COc1cccc(-c2ccc3ncnc(NCc4cccs4)c3c2)c1	Mdm2-MdmX inh 64, CF NFkB block 61 (no result: HSP90 inh) | Mdm2 MdmX conf 51 | Full FLuc ctr 39 | CF NFkB conf 85
Cc1ccnc(SCC(=O)N2CCN(c3ccccc3)CC2)n1	none (no result: LGR2 inh)
C[C@H]1CN([C@@H](C)CO)C(=O)Cc2cc(NC(=O)Nc3ccc(F)cc3)ccc2O[C@@H]1CN(C)S(=O)(=O)c1ccccc1	none (no result: Mdm2-MdmX inh, Peg3 prom inh-1, CF NFkB block, KKLEB tox, HSP90 inh)
O=C1c2cccc(OCC(=O)N3CCCc4ccccc43)c2CCN1Cc1ccccc1	none
COc1ccc(-c2ccc([C@H]3[C@@H]4C=CCC[C@@]4(C)C(=O)N3Cc3ccccc3)c(F)c2)cc1OC	Mdm2-MdmX inh 63, CF NFkB block 53 (no result: HSP90 inh) | Mdm2 MdmX conf inactive | CF NFkB conf inactive
